Calls of active or inactive are those of the source. How the source made its calls: active means hit-call score of the fitted dose curve at least 0.9, where 1 is the maximum; inactive means score below 0.9.
Read-out: CD40, CD40 (gene 958)
Experiment: BSK_SAg_CD40: BioMAP Diversity Plus: SAg Assay for CD40 Biomarker Activity (AID 2283088)
Details: primary human HUVEC with PBMC; actives raise or lower the signal
Method: BSK_SAg is a cell-based, multiplexed-readout assay that uses umbilical vein endothelium and peripheral blood mononuclear cells, a human vascular primary cell co-culture, with measurements taken at 24 hours after chemical dosing in a 96-well plate.BSK_SAg_CD40 is one of 10 assay component(s) measured or calculated from the BSK_SAg assay. It is designed to make measurements of enzyme-linked immunosorbent assay, a form of binding reporter, as detected with fluorescence intensity signals by Enzyme-linked immunosorbent assay technology.Data from the assay component BSK_SAg_CD40 was analyzed into 1 assay endpoint. This assay endpoint, BSK_SAg_CD40, was analyzed with bidirectional fitting relative to DMSO as the negative control and baseline of activity. Using a type of binding reporter, gain or loss-of-signal activity can be used to understand changes in the signaling as they relate to the gene CD40. Furthermore, this assay endpoint can be referred to as a primary readout, because this assay has produced multiple assay endpoints where this one serves a signaling function. To generalize the intended target to other relatable targets, this assay endpoint is annotated to the cytokine intended target family, where the subfamily is inflammatory factor.
The levels of cell surface (or secreted, indicated by the prefix "s") biomarker endpoints were measured by ELISA. Overt cytotoxicity to cells in confluent adherent cultures (all systems other than the BT system) was assessed by measuring total protein levels using sulforhodamine B (SRB) staining in parallel cultures at the time of biomarker measurements, indicated as SRB endpoints. For proliferation assays for adherent cell types, individual cell types are cultured at sub-confluence and relative cell numbers quantified by SRB staining at time points optimized for each system (48 h: 3C and CASM3C systems; 72 h: BT and HDF3CGF systems; 96 h: SAg system). SRB was performed by staining cells with 0.1% SRB after fixation with 10% TCA and reading wells at 560 nm.Viability and proliferation of PBMC (T cells) was quantified by Alamar Blue reduction for the SAg and BT systems. For PBMC viability (referred to as PBMC Cytotoxicity within the assay endpoint names), cells were plated (75,000/well in a 96-well plate) and then chemical samples added for 1 h before addition of activators, SEB and TSST-1 (20 ng/mL final concentration each). Cells were incubated for 90 h. Then, Alamar Blue (20 uL/well) (Invitrogen, Cat DAL1100) was added for 6 h, and the plates were read with a fluorescence microplate reader at 546/580 nm (excitation/emission). For PBMC proliferation, cells were plated and activated as above but incubated for only 16 h prior to addition of Alamar Blue. Plates were read after 6 h.

Question: With `O=c1[nH]sc2ccccc12` as the compound, how does the AC50 read?
Answer: 7.92 µM (active)

Question: Which AC50 does the source give for `Clc1ccccc1C(c1ccccc1)(c1ccccc1)n1ccnc1` here?
Answer: 20 µM (active)

Question: For `CC1=CC(=O)/C(=C(/C)O)C(=O)O1`, which outcome is on record?
Answer: inactive

Question: How did the outcome turn out when `CCCCCCCC[Si](OCC)(OCC)OCC` was run?
Answer: inactive

Question: Which outcome does the source give for `CCCCCCCCCCCO` here?
Answer: inactive

Question: `Cc1cc(F)ccc1-c1cc(N2CC[C@@H](O)[C@H]2CO)ncc1N(C)C(=O)C(C)(C)c1cc(C(F)(F)F)cc(C(F)(F)F)c1` was tested. Which AC50 did it give?
Answer: 9.9 µM (active)

Question: Which outcome does the source give for `CCCCOC(=O)c1ccc(O)cc1` here?
Answer: inactive

Question: `Oc1ccc2ccccc2c1` was tested. Which outcome did it give?
Answer: inactive

Question: Which outcome does the source give for `CCN(Cc1cccc(S(=O)(=O)O)c1)c1ccc(C(=C2C=CC(=[N+](CC)Cc3cccc(S(=O)(=O)O)c3)C=C2)c2ccccc2S(=O)(=O)[O-])cc1` here?
Answer: inactive

Question: With `CCCCOC(=O)CC(CC(=O)OCCCC)(OC(C)=O)C(=O)OCCCC` as the compound, how does the outcome read?
Answer: inactive

Question: Which outcome does the source give for `O=C(O)c1ccccc1-n1cc(C(=O)O)c(=O)c2cc(Nc3c(F)cc(F)cc3Cl)c(Cl)cc21` here?
Answer: inactive

Question: Which outcome does the source give for `CCCCCc1ccc(N)cc1` here?
Answer: inactive

Question: `COc1cccc([C@H](O)C2CCN(CCc3ccc(F)cc3)CC2)c1OC` was tested. Which outcome did it give?
Answer: inactive

Question: How did the AC50 turn out when `CCCCCCCCCCCCO` was run?
Answer: 31.6 µM (active)

Question: How did the AC50 turn out when `CC(C)(C)c1csc(-c2cc3cc(OCc4ccccc4CC(=O)O)ccc3o2)n1` was run?
Answer: 19.1 µM (active)

Question: How did the outcome turn out when `O=C=NCCCCCCN=C=O` was run?
Answer: inactive

Question: `O=CCCCC=O` was tested. Which AC50 did it give?
Answer: 29.8 µM (active)

Question: For `CCCCCCCCOc1ccc(C(=O)c2ccccc2)c(O)c1`, which AC50 is on record?
Answer: 30.3 µM (active)

Question: `COCC(C)OCC(C)OCC(C)O` (stereo not given) was tested. Which outcome did it give?
Answer: inactive

Question: With `Cc1cccc2ccccc12` as the compound, how does the outcome read?
Answer: inactive

Question: For `CO[C@H]1/C=C/O[C@@]2(C)Oc3c(C)c(O)c4c(O)c(c(/C=N/N5CCN(C)CC5)c(O)c4c3C2=O)NC(=O)/C(C)=C\C=C\[C@H](C)[C@H](O)[C@@H](C)[C@@H](O)[C@@H](C)[C@H](OC(C)=O)[C@@H]1C`, which outcome is on record?
Answer: inactive

Question: Which outcome does the source give for `Cc1occc1C(=O)Nc1ccc(C(=O)N2CCC(F)(F)/C(=C\C(=O)N3CCC(N4CCCCC4)CC3)c3ccccc32)cc1` here?
Answer: inactive

Question: Which outcome does the source give for `CC(C)(O)c1ccc(CNC(=O)c2cccnc2Oc2ccc3nonc3c2)cc1` here?
Answer: inactive

Question: Which outcome does the source give for `O=C(O)c1ccccc1C(=O)OCc1ccccc1` here?
Answer: inactive

Question: For `CN(C)c1ccc(C(=C2C=CC(=[N+](C)C)C=C2)c2ccc(N(C)C)cc2)cc1`, which AC50 is on record?
Answer: 0.534 µM (active)

Question: Which AC50 does the source give for `Cc1cc2c(cc1C(F)(F)F)N(C(=O)Nc1ccc(Oc3cccnc3C)nc1)CC2` here?
Answer: 18.4 µM (active)

Question: How did the AC50 turn out when `CC(C)(c1cc(Br)c(O)c(Br)c1)c1cc(Br)c(O)c(Br)c1` was run?
Answer: 23 µM (active)

Question: How did the outcome turn out when `C[C@]12CC[C@@H]3c4ccc(O)cc4CC[C@H]3[C@@H]1CCC2=O` was run?
Answer: inactive

Question: `CN1C(=O)N(c2ccccc2Br)Cc2cnc(Nc3ccc4c(c3)OCC(CO)O4)nc21` (stereo not given) was tested. Which AC50 did it give?
Answer: 2.19 µM (active)

Question: Which outcome does the source give for `Oc1ccccc1` here?
Answer: inactive

Question: How did the outcome turn out when `O=C(O)Cn1c(=O)n(Cc2ccc(Br)cc2F)c(=O)c2ccc(Cl)cc21` was run?
Answer: inactive

Question: How did the AC50 turn out when `O=C(Nc1ccc(Cl)cc1)Nc1ccc(Cl)c(Cl)c1` was run?
Answer: 3.04 µM (active)

Question: How did the outcome turn out when `c1ccc2ccccc2c1` was run?
Answer: inactive

Question: With `Cc1cn([C@H]2C[C@H](N=[N+]=[N-])[C@@H](CO)O2)c(=O)[nH]c1=O` as the compound, how does the outcome read?
Answer: inactive

Question: How did the outcome turn out when `Cc1ccc2oc(CN(Cc3ccccc3)C(=O)Nc3c(F)cc(F)cc3F)c(-c3ccc(Cl)cc3)c2c1` was run?
Answer: inactive

Question: `CCN(Cc1cccnc1)C(=O)c1cccc(Cl)c1[C@]1(C)C(=O)N(Cc2ccc(OC)cc2OC)c2ccc(Cl)cc21` was tested. Which AC50 did it give?
Answer: 5.55 µM (active)

Question: Which outcome does the source give for `OCCO` here?
Answer: inactive

Question: How did the AC50 turn out when `NC(=O)c1nc(-c2cccc(-c3cc(F)ccc3OCC(F)(F)C(F)(F)F)c2)n[nH]1` was run?
Answer: 26.9 µM (active)

Question: `CC[C@H](NC(=O)c1cc(F)ccc1NS(=O)(=O)c1cccc2cccnc12)c1ccccc1` was tested. Which AC50 did it give?
Answer: 6.29 µM (active)

Question: With `CC(O)CC(C)(C)O` (stereo not given) as the compound, how does the outcome read?
Answer: inactive
